IL1B secr inh: qHTS for Inhibitors of Inflammasome Signaling: IL-1-beta AlphaLISA Primary Screen; THP-1 LPS/ATP IL-1B secretion, AlphaLISA, 16 h; hits give low values; activity change, % at 57.5 µM; AID 743279, 2014; hit rate 4.7% among 360,000; in the data active means activity change below about -50%; inconclusive means mostly about -30% to -49%
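Secreted IL-1B measured by AlphaLISA bead assay after 16 h compound exposure of THP-1 cells; compounds (final up to 57.5 uM) added 1 h before LPS (250 ng/mL) and ATP (1.25 mM) stimulation; lower signal means less secretion.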
HT1080NT lethal: qHTS for induction of synthetic lethality in tumor cells producing 2HG: qHTS for the HT-1080-NT fibrosarcoma cell line | HT-1080-NT fibrosarcoma viability, CellTiter-Glo ATP luminescence, 48 h | Potency, µM (top dose mostly 46.1 µM), for inactives: at the top dose activity, negative = less viability, actives largely listed as cytotoxic | hit rate 1.6% among 360,000;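 further: NT is the 2HG producing partner of a matched IDH1 knockdown line; potency means the concentration at half of the fitted maximal effect; 0% = DMSO-treated cells and -100% = media-only wells without cells; nearly all actives have a fitted effect of over 55% in size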
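Luminescent CellTiter-Glo readout after 48 hours of compound exposure at 37 degrees C defined viability of HT-1080-NT cells. Activity was normalized to DMSO wells and cell-free media wells; concentration-response curves were fitted and assigned curve classes.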
ALOX12 inh: Primary qHTS assay for inhibitors of human arachidonate 12S-lipoxygenase (ALOX12): Round 2; Polyunsaturated fatty acid lipoxygenase ALOX12 (Homo sapiens), P18054; purified 12hLO, xylenol orange hydroperoxide absorbance; Potency, µM (top dose mostly 108 µM), without a hit: top-dose activity change, negative = inhibition, usual class: inhibitors; hit rate 1.1% among 580,000; AID 1671190, 2021; further: potency means the concentration at half of the fitted maximal effect
Target sequence (P18054 whole entry, looked up): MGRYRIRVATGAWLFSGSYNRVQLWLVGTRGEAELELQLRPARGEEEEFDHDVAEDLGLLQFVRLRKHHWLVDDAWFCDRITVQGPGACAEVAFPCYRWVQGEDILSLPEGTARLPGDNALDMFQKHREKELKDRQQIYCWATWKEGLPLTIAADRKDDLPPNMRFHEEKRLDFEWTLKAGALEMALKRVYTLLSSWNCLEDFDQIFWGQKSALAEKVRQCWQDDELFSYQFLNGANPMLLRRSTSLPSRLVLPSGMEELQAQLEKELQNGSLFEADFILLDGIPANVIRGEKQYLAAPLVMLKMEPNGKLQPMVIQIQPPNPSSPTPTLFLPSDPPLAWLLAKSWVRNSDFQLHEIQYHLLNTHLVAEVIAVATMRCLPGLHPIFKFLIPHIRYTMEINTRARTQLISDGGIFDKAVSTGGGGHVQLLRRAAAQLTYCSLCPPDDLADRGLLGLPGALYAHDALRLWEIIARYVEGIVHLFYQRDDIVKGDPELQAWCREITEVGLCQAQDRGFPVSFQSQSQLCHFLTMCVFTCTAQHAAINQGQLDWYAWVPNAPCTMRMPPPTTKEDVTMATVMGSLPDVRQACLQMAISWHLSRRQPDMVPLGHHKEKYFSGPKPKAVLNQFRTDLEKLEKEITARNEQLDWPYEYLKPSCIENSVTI
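Hydroperoxide product was detected by ferrous iron/xylenol orange as the 573 to 405 nm absorbance ratio. Arachidonic acid at 40 uM (final) was turned over for 30 min at room temperature by 150 nM human 12hLO, pH 7.0 Hepes buffer, after 15 min compound preincubation.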
HT1080 IDH1KD tx: qHTS for induction of synthetic lethality in tumor cells producing 2HG: qHTS for the HT-1080-IDH1KD cell line. HT-1080 IDH1 knockdown viability, ATP luminescence, 48 h. Potency, µM (highest dose often 46.1 µM), for the others: at the top dose activity, negative = toxicity, actives largely listed as cytotoxic. hit rate 2% among 360,000. AID 686971, 2013;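 further: potency means the concentration at half of the fitted maximal effect; 0% = DMSO wells and -100% = cell-free medium wells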
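In this qHTS, HT-1080 cells depleted of IDH1 are exposed for 48 h at 37 °C to compound titrations. Toxicity is scored from CellTiter-Glo luminescence, with DMSO as full viability and medium alone as none.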
DT40 TDP1 no CPT: qHTS for Inhibitors of human tyrosyl-DNA phosphodiesterase 1 (TDP1): qHTS in cells in absence of CPT; DT40 Tdp1-/- hTDP1 cells, no CPT, ATP luminescence, 48 h; Potency, µM (doses to about 46.2 µM), for inactives: top-dose activity change, negative = growth inhibition, actives largely listed as inhibitors; hit rate 15% among 420,000; AID 686978, 2013; further: potency means the concentration at half of the fitted maximal effect; nearly all actives have a fitted effect of over 55% in size
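Cells were dispensed at 400 per well, compounds added by pin tool, plates incubated ≥48 hr at 37 °C, then CellTiter-Glo added for 30 min at room temperature before luminescence reading. Line: DT40 Tdp1-/- complemented with hTDP1; camptothecin omitted.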
TDP1 cell CPT: qHTS for Inhibitors of human tyrosyl-DNA phosphodiesterase 1 (TDP1): qHTS in cells in presence of CPT; chicken DT40 Tdp1-/-;hTDP1 cells + 20 nM CPT, ATP luminescence, 48 h; Potency, µM (doses to about 46.2 µM), without a hit: at the highest dose activity change, negative = growth inhibition, hits mostly inhibitors; hit rate 12% among 420,000; AID 686979, 2013; further: potency means the concentration at half of the fitted maximal effect; nearly all actives have a fitted effect of over 55% in size
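Chicken DT40 Tdp1-/- cells complemented with human TDP1, 400 cells/well, exposed to compounds plus 20 nM camptothecin for at least 48 h at 37 C; viability read as ATP content by CellTiter-Glo luminescence.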
An asterisk follows results filed as active; ? = inconclusive; nt = no result given; [ ] = remark or other dose. The full list was thinned out, with hits kept by preference. Unless noted, the call rests on the fitted dose curve; in most records, active means well fitted curve in the direction sought with a large enough effect; inconclusive means small, poorly fitted or top-dose-only effect, or another doubt; inactive means no such curve, though single readings can be large; an effect the other way counts as inactive or inconclusive. Unless noted, on the % scale 0 is the no-effect control and ±100 the full control effect.

SMILES	IL1B secr inh	HT1080NT lethal	ALOX12 inh	HT1080 IDH1KD tx	DT40 TDP1 no CPT	TDP1 cell CPT
Cc1cccn2c(=O)c3cc(C(=O)N(Cc4ccccc4)C(C)C)sc3nc12	nt	nt	-6.7%	nt	20.6µM*	16.4µM*
O=C(CSc1ncccc1C(=O)Oc1ccccc1Cl)Nc1ccc(C(F)(F)F)cc1Cl	nt	nt	-22.2%	nt	23.1µM*	?
CCC(C)n1cnc2c(c1=O)c1nc3ccccc3nc1n2Cc1ccc(OC)cc1 (stereo not drawn)	-24.7	?	0.0%	6.6%	14.6µM*	?
CCc1ccccc1NC(=O)Cn1nnc(C(=O)NCc2cccs2)c1N	27.6	5.8µM*	-7.5%	4.11µM*	3.26µM*	3.66µM*
CCCCOC(=O)c1ccc(Nc2nc3ccc(C(=O)c4ccccc4)cc3n3cnnc23)cc1	nt	nt	-14.9%	nt	16.4µM*	20.6µM*
COc1cc(NC(=O)c2ccc(-c3ncn[nH]3)cc2)ccc1NC(=O)C(C)(C)C	nt	nt	13.2%	nt	nt	nt
CN(C)c1ccc(C2CC(c3cccc(NS(C)(=O)=O)c3)=NN2C(=O)c2ccccc2)cc1 (stereo not drawn)	-58.4*	-27.1%	28.2µM*	-18.3%	?	-26.0%
Cc1ccccc1Cn1c(Cc2ccccc2)nc2ccccc21	-20.0	-0.2%	-3.0%	1.4%	18.4µM*	?
CCc1ccc(CNC(=O)c2ccc3nc(CC)c(CC)nc3c2)cc1	nt	nt	-1.7%	nt	nt	nt
CC(C)OC(=O)c1cn(Cc2c(F)cccc2F)c2sc(-c3ccc(NC(=O)C(C)C)cc3)c(CN(C)Cc3ccccc3)c2c1=O	nt	nt	0.0%	nt	nt	nt
O=C([C@@H]1C[C@H](Oc2cccnc2)CN1C(=O)c1cnccn1)N1CCCC1	nt	nt	32.4%	nt	nt	nt
Cc1nc(Oc2ccc(F)cc2)c2c(C)c(C)sc2n1	nt	nt	-82.3%	nt	nt	nt
CCc1n[nH]c(CC2CCN(C(=O)C3CCC3)CC2)n1	nt	nt	4.8%	nt	nt	nt
Cc1oc(-c2ccccc2)nc1C(=O)Nc1ccc(C(C)C)cc1	nt	nt	-14.2%	nt	nt	nt
Cc1cccc(C(=O)N2CCc3cc(CNS(=O)(=O)c4ccc(Cl)s4)ccc32)c1	nt	nt	?	nt	23.1µM*	23.1µM*
O=C(c1cc(-c2ccncc2)nc2ccccc12)N1CCN(Cc2ccccc2)CC1	-59.6*	-6.1%	-14.2%	-4.2%	20.6µM*	20.6µM*
COc1ccc(C2=NNC(=Nc3cc(S(=O)(=O)N(C)C)ccc3C)SC2)c(OC)c1	-54.3*	?	32.3%	?	16.4µM*	?
COc1ccc(CN2CCCC3(CNc4ccccc4[S+](=O)([O-])N3)C2)cc1 (stereo not drawn)	nt	nt	-10.8%	nt	nt	nt
S=C(NCc1ccncc1)Nc1ccccc1	-0.7	-0.7%	-11.4%	-3.3%	?	2.3%
CCOC(=O)[C@]12CCCC=C1N(CCC1=CCCCC1)C(=O)[C@H](CC(=O)NCc1cccs1)C2	-2.9	-4.8%	?	-19.1%	20.6µM*	?
CCc1ccc(N2C(=O)N(CC(=O)C(C)(C)C)c3ccccc3S2(=O)=O)cc1	nt	nt	-0.6%	nt	20.6µM*	13µM*
CC(=O)N1CCN(c2cc(-c3noc([C@@H]4CCCN4Cc4ccc(C(F)(F)F)cc4)n3)ccn2)CC1	nt	nt	2.9%	nt	nt	nt

High-throughput results deposited in PubChem BioAssay by National Center for Advancing Translational Sciences (NCATS).
